The list is not random: actives were taken first. Their share in the collection is about 1.6%.
KCNQ2 pot: KCNQ2 (rat) channel potentiation; O88943; CHO-K1 KCNQ2, FluxOR thallium flux fluorescence; active compounds read high; B-score at 10 µM; 0.54% of 310,000 active;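 active = fluorescence ratio B-score at least 3 SD of library B-scores, with initial fluorescence B-score within 3 of them, cut at about 5.3 in these data; same plate scores as AID 2156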;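 note: B-score of peak minus minimum over baseline fluorescence ratio after K+ and Tl+ stimulus; positive B-score means potentiation of KCNQ2 with more thallium influx and brighter signal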
KCNQ2 inh: KCNQ2 (rat) channel inhibition | CHO-K1 KCNQ2, FluxOR thallium flux, 20 min; active compounds read low | B-score at 10 µM | O88943 | 1.1% of 310,000 active;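 active = fluorescence ratio B-score at most minus 3 library SDs, with starting brightness B-score within 2 library SDs, cut at about -5.5 in these data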
Kir21 confirm: confirmation of mouse Kir2.1 potassium channel inhibitors | shares compounds with KCNQ2 pot | 41% of 2,300 active | AID 2032 | Tl flux remaining, % of negative control (active compounds read low), % at 10 µM | Kir2.1-expressing cells, FluxOR thallium flux fluorescence; active compounds read low;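 active = Primary-screen hit whose thallium flux fell at least 3 control SD below untreated wells in both duplicates, with normal baseline fluorescence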;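 note: 0% = blank wells without stimulus and 100% = stimulated no-compound controls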
HEK293 Tl flux: alters thallium flux in parental HEK293 cells, Kir2.1 counter-screen. shares compounds with KCNQ2 pot. FluxOR thallium flux fluorescence; 0% = unstimulated blank wells. FluxOR signal as % of negative control (100 = no effect), % at 10 µM. 19% of 2,300 active. AID 2105;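 active = dye signal at least 3 control SD above or below untreated wells in both duplicates, raw fluorescence within 3, either direction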;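 note: percent is based on the flux ratio of peak minus minimum fluorescence over baseline F0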
CHO-K1 ctr: alters thallium flux in parental CHO-K1 cells, KCNQ2 counter-screen; shares compounds with KCNQ2 pot; FluxOR thallium flux fluorescence; zero = vehicle mean+3SD, 100% = vehicle-minus-blank window; activity increase over 3SD of controls, % at 10 µM; 43% of 1,200 active; AID 2282;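 active = signal rise of at least 3 SD above the untreated control mean, in both duplicate wells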;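 note: counter screen of KCNQ2 potentiator hits so any rise reflects channel-independent effects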
KCNQ1 pot spec: human KCNQ1 counter-target activity of KCNQ2 potentiators; shares compounds with KCNQ2 pot; CHO KCNQ1 stable, FluxOR thallium flux fluorescence; beyond 3SD, as % of vehicle-control signal; activation over 3SD threshold, % at 10 µM; 28% of 1,200 active;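 active = fluorescence ratio rise of at least 3 SD of vehicle wells above their mean, in both replicate wells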;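 note: 0% = vehicle mean plus 3 SD and 100% = vehicle minus unstimulated blank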
KCNQ2 pot confirm: confirmation of rat KCNQ2 potassium channel potentiators; potentiation, less the hit threshold, % at 10 µM; CHO-KCNQ2 cells, FluxOR thallium flux fluorescence; shares compounds with KCNQ2 pot; 68% of 1,200 active;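 active = fluorescence ratio rising 3 SD or more over the vehicle control mean in both replicates, plus primary screen hit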;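 note: peak minus minimum thallium fluorescence divided by baseline after K/Tl stimulus; 0% = vehicle mean plus 3 SD and 100% = vehicle minus unstimulated blank difference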
Kir21 spec: mouse Kir2.1 off-target activity of KCNQ2 potentiators; shares compounds with KCNQ2 pot; HEK293 Kir2.1, FluxOR thallium flux fluorescence; activity over 3SD threshold, % at 10 µM; 2% of 1,200 active; AID 2345;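 active = fluorescence ratio rise of at least 3 SD above the vehicle-control mean, seen in both replicates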;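 note: 0% = vehicle mean plus 3 SD and 100% = vehicle minus no-stimulus blank window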
KCNQ2 W236L MoA: KCNQ2 potentiators acting on retigabine-insensitive rat KCNQ2 W236L mutant | shares compounds with KCNQ2 pot | CHO KCNQ2-W236L, automated patch clamp current | current increase over 3SD of negative controls (%), active compounds read high, % at 25 µM | 10% of 940 active | AID 2558;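 active = current increase at least 3 SD of the untreated controls above them in both duplicate recordings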
Target sequence (O88943 whole entry W236L, looked up): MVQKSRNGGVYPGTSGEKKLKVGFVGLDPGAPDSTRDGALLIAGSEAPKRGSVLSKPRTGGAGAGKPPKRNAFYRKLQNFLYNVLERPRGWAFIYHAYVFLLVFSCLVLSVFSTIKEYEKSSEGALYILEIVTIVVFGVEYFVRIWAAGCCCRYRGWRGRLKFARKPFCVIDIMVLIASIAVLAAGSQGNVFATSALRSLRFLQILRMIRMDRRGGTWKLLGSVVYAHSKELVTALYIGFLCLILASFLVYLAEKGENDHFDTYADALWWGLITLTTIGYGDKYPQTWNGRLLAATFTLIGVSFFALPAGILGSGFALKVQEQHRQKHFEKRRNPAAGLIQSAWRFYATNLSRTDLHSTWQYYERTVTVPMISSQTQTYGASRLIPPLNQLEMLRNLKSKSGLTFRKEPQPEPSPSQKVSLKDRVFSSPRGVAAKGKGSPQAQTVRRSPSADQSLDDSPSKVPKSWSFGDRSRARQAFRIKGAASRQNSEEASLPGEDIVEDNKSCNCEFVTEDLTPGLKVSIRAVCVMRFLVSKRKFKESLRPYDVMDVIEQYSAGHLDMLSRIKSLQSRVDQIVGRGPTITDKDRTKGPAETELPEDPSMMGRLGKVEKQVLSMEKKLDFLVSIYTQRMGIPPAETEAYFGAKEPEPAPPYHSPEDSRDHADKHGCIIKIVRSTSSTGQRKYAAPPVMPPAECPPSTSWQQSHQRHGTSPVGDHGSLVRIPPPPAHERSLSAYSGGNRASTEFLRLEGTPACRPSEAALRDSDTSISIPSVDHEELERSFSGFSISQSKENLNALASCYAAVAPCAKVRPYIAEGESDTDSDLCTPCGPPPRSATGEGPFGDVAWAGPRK
Active calls of the source: *; i = inactive; / = no result shown.

SMILES	KCNQ2 pot	KCNQ2 inh	Kir21 confirm	HEK293 Tl flux	others
CCCc1nnc(NC(=O)C23CC4CC(CC(C4)C2)C3)s1	2.8	i	/	/
C=CCN1C(=O)/C(=C\c2ccco2)C(C(=O)OC)=C1C	0.71	i	/	/
N#CC(C(N)=O)=C1CCCCC1	0.23	i	/	/
Oc1c(CN2CCN(c3ccccn3)CC2)cc(Cl)c2cccnc12	11*	i	i	146%*	CHO-K1 ctr=4.1*;KCNQ1 pot spec=-5;KCNQ2 pot confirm=24*;Kir21 spec=-25;KCNQ2 W236L MoA=i
CCCCCCCCCCCNC(=O)c1ccoc1C	13*	i	/	/	CHO-K1 ctr=-20;KCNQ1 pot spec=66*;KCNQ2 pot confirm=37*;Kir21 spec=-64;KCNQ2 W236L MoA=i
Cc1ccc2c(c1)C(c1ccncc1)=NNC(c1ccccc1)=N2	/	i	/	/
CC1(C)CN=C(N(C(=O)Nc2ccccc2)c2ccccc2F)S1	/	i	/	/
CCn1c(SC(C)C(=O)O)nc2sc3c(c2c1=O)CCC3 (stereo unspecified)	8.7*	i	i	205%*	CHO-K1 ctr=5.3*;KCNQ1 pot spec=-18;KCNQ2 pot confirm=0.7*;Kir21 spec=-34;KCNQ2 W236L MoA=i
COc1ccc(OC)c(S(=O)(=O)N/N=C(/C)c2ccc3c(c2)OCO3)c1	0.01	i	/	/
c1cc(CN2CCCCC2)cc(OCCCNc2nc3ccccc3s2)c1	/	i	26%*	i
C=CCN(C(=O)CC(NC(C)=O)c1ccccc1)c1nc(-c2ccc(S(C)(=O)=O)cc2)cs1 (stereo unspecified)	/	i	/	/
OC1(c2ccc(Cl)cc2)CCN(Cc2c[nH]c3ccccc23)CC1	0.38	i	34%*	i
CCOC(=O)Cn1c2ccc(OC)cc2c2nc3ccccc3nc21	/	i	/	/
Cc1cccn2c(=O)nc(SCC(=O)Nc3ccc4c(c3)OCO4)nc12	/	i	/	/
CCOc1ccccc1NC(=O)C(OC(=O)c1ccccc1O)c1ccccc1 (stereo unspecified)	/	i	/	/
CCC1(C)SC(N)=NN1C(C)=O (stereo unspecified)	0.5	i	/	/
CCCCCCCC/C=C\CCCCCCCC(=O)O	6.8*	i	i	i	CHO-K1 ctr=-10;KCNQ1 pot spec=33*;KCNQ2 pot confirm=-13;Kir21 spec=-31
CCOc1ccccc1NC(=O)NC1(C(=O)N2CCN3CCCC3C2)CCCCC1 (stereo unspecified)	21*	i	i	i	CHO-K1 ctr=-20;KCNQ1 pot spec=-13;KCNQ2 pot confirm=-22;Kir21 spec=-39
C(=N\N(Cc1ccccc1)c1ccccc1)/c1ccco1	/	i	/	/
COc1ccc(OC)c(C(=O)CSc2nnc(-c3cccs3)n2C)c1	0.04	i	/	/
COc1ccc(CCNCC(O)COc2cccc(Br)c2)cc1 (stereo unspecified)	0.09	i	25%*	i
CCOc1ccc(CCNC(=O)CN2C(=O)NC(CCSC)C2=O)cc1OCC (stereo unspecified)	0.47	i	/	/
CC(=O)c1c(C(C)=O)c(C)n(-c2ccc(N)c(C)c2)c1C	/	i	/	/
COc1cc(NC(=O)CCCNC(=O)Cn2cnc3sc(C)c(C)c3c2=O)cc(OC)c1OC	0.02	i	/	/
Cc1ccc(S(=O)(=O)Nc2cc(C(C)C)c(O)cc2C)cc1	/	i	34%*	71%*
SMILES	KCNQ2 pot	KCNQ2 inh	Kir21 confirm	HEK293 Tl flux	others
COC(=O)c1ccc(C)c(NC(=S)NCc2ccc(Cl)cc2)c1	0.41	i	/	/
Cc1nnc(SCC(=O)c2ccc(Cl)cc2)s1	0.86	i	/	/
COc1cccc(C(=O)NNC2=C(C(=O)C(F)(F)F)CCC2)c1	6.4*	i	i	i	CHO-K1 ctr=3.0*;KCNQ1 pot spec=-7;KCNQ2 pot confirm=21*;Kir21 spec=-28;KCNQ2 W236L MoA=i
COc1cccc(NC(=O)C2CCOC2=O)c1 (stereo unspecified)	0.97	i	/	/
COc1ccccc1CCNS(=O)(=O)CCNC(=O)c1ccc2c(c1)OCO2	0.7	i	/	/
CCC[C@@H](CN[C@@H](CNC)C(C)C)NCCCCc1ccccc1	/	i	/	/
CC(C)(C)OC(=O)CC12CCCCC1NC(=O)O2 (stereo unspecified)	1.3	i	/	/
COc1ccc(CN2C(=O)CN=C2Nc2cc(C)ccc2C)cc1	15*	i	i	i	CHO-K1 ctr=0.6*;KCNQ1 pot spec=9.2*;KCNQ2 pot confirm=-33;Kir21 spec=-41
COc1ccc(-n2cc(-c3ccccc3)c3c(NCCCN4CCOCC4)ncnc32)cc1	/	i	/	/
CCc1nc2sc3c(c2c(=O)n1NC(=O)CCl)CCCC3	5.7*	i	i	i	CHO-K1 ctr=-1;KCNQ1 pot spec=-8;KCNQ2 pot confirm=-3;Kir21 spec=-31;KCNQ2 W236L MoA=i
COCCCNCCCCOc1ccc(OCc2ccccc2)cc1	0.41	i	/	/
O=C(NC1CCSC1=O)C1CC(=O)N(c2ccc(F)cc2)C1 (stereo unspecified)	/	i	/	/
CC1(C)CC(N2CCCC2)=CC(=[N+]2CCCCCC2)C1	1.2	i	/	/
O=[N+]([O-])c1ccc(Sc2nccn2Cc2ccccc2)c([N+](=O)[O-])c1	/	i	52%*	i
CCOC(=O)c1nnn(-c2nonc2N)c1-c1ccc(F)cc1	0.93	i	/	/
Cc1ccnc(Nc2nc(-c3sc(C)nc3C)cs2)c1	2.9	i	/	/
O=C(NNC(=S)NCc1ccccc1)c1ccc(Br)o1	/	i	/	/
O=C(NC1CCCCCC1)c1ccco1	/	i	/	/
CCOc1ccc(C(C)NC(=S)NC2CCCCC2)cc1 (stereo unspecified)	5.4*	i	i	i	CHO-K1 ctr=-15;KCNQ1 pot spec=27*;KCNQ2 pot confirm=20*;Kir21 spec=-43;KCNQ2 W236L MoA=i
COc1ccc(CN(C)CC2CCCN(CCc3ccccc3C)C2)cc1O (stereo unspecified)	0.83	i	40%*	i
OCCNc1ncnc2c1c(-c1ccccc1)c(-c1ccccc1)n2Cc1ccco1	/	i	/	/
Cc1oc2c(c1C(=O)O)C(=O)c1ccccc1C2=O	0.13	i	/	/

Source: PubChem (Johns Hopkins Ion Channel Center)
